Assay results published in PubChem BioAssay AID651784 (National Center for Advancing Translational Sciences (NCATS), 2012).
Records with an inconclusive call do not appear. The source made the active and inactive calls. The call rests on the fitted dose curve; in most records, active means well fitted inhibition curve with a large enough effect; inconclusive means small, poorly fitted or top-dose-only effect; inactive means no such curve, though single readings can be large or run the other way.

experiment: Acumen qHTS Assay for Inhibitors of the mTORC1 Signaling Pathway in MEF (Tsc2-/-, p53-/-) Cells: Hit Validation; conditions: Acumen imaging; activity change, negative = inhibition: at 37.3 µM (top of the series);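 further: phospho-rpS6 Ser235/236 immunofluorescence normalized to propidium iodide cell count; nearly all actives have a fitted effect of over 65% in size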;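 on activity change, negative = inhibition: cells exposed to compound for 24 hours; plate controls were DMSO for no effect and 7.5 nM rapamycin control for full effect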
Potency means the concentration at half of the fitted maximal effect.

| Structure (SMILES) | activity change, negative = inhibition [%] | Potency |
| --- | --- | --- |
| CCOc1ccc(CC(=O)NC2CC(=O)N(c3ccc4c(c3)OCCO4)C2)cc1 (stereo unspecified) | -2.04 | – |
| Cc1ccc(S(=O)(=O)c2nnn3c2nc(NCc2cccs2)c2sccc23)cc1 | -1.4 | – |
| Cc1nc2nncn2c(NCc2ccc(Cl)cc2)c1C | – | 4.14 µM (active) |
| COc1cccc(-c2nc(SCC(=O)NCC3CCCO3)c(-c3ccc(F)cc3)[nH]2)c1 (stereo unspecified) | -3.33 | – |
| Cc1ccc2c(c1)C(=O)C(=O)N2Cc1ccc(OC(C)C)cc1 | – | 0.0736 µM (active) |
| O=C(Cn1c(=O)c2cccn2c2ccccc21)NCc1ccccc1F | 18.1 | – |
| CCOCc1cc(CN2CCN(c3ccccc3OC)CC2)c(O)c2ncccc12 | – | 5.21 µM (active) |
| COc1ccccc1N1CCN(Cc2cc(COC(C)C)c3cccnc3c2O)CC1 | – | 5.21 µM (active) |
| Cc1cccc(CSCCNC(=O)CN(c2ccccc2)S(=O)(=O)N(C)C)c1 | 3.74 | – |
| CCOC(=O)N1CCN(Cc2nc3cc(NC(=O)c4ccc([N+](=O)[O-])cc4)ccc3n2C(C)C)CC1 | -17.8 | – |
| CCCCS(=O)(=O)c1oc(-c2cccs2)nc1S(=O)(=O)c1ccccc1 | – | 2.07 µM (active) |
| Cc1ccc(CN2C(=O)C(O)(CC(=O)c3ccc(C)cc3)c3ccccc32)cc1 (stereo unspecified) | – | 4.65 µM (active) |
| CN1CCC(Nc2ncc3ncnc(Nc4ccc(F)c(Cl)c4)c3n2)CC1 | -95 | – |
| CCc1ccc(S(=O)(=O)c2c(C(=O)c3ccc(C)c(C)c3)cnc3ccccc23)cc1 | 5.96 | – |
| CC(C)c1ccc(NS(=O)(=O)c2ccc3nc(-c4ccccc4)[nH]c3c2)cc1 | -0.821 | – |
| O=C(CCCn1c(=O)c2ccccc2n(Cc2cccc(Cl)c2)c1=O)NCCc1ccc(Cl)cc1 | -4.01 | – |
